In PubChem BioAssay (Tox21) one finds Potency data, which are given here for 40 compounds.

Results filed as inconclusive are left out. Where a call stands in place of a potency, no number is given. Calls of active or inactive are those of the source. Calls follow the shape of the dose curve; as a rule, active = well fitted cell-killing curve with a large enough effect in the repeat runs (not every such curve was filed as active); inconclusive = weak or mixed curves, or effect the other way; inactive = no such curve, though single readings can be large or run the other way.
Potency is read from the fitted curve at half-maximal effect.

The assay is described as follows: qHTS assay to identify small molecule antagonists of the farnesoid-X-receptor (FXR) signaling pathway - cell viability counter screen (AID 743221). Also: nearly all actives have a fitted effect of over 50% in size. The note with it: FXR-bla HEK293T viability, CellTiter-Glo luminescence, 16 h; series mostly up to 62.6 µM. The text has this: National Center for Advancing Translational Sciences [NCATS]
NIH Chemical Genomics Center [NCGC]
U.S. Environmental Protection Agency [EPA]
National Institutes of Environmental Health Sciences [NIEHS]
National Toxicology Program [NTP]
U.S. Food and Drug Administration [FDA]
The farnesoid-X-receptor (FXR), a nuclear hormone receptor, is highly expressed in liver, intestine, kidney and adrenal cortex. Natural ligands of FXR are the bile acids (Cholic acid, Chenodeoxy cholic acid etc). FXR is an important regulator of diverse metabolic pathways, including the bile acid homeostasis, lipid and glucose metabolisms. FXR regulates the expression of target genes by binding either as a monomer or as a heterodimer with the retinoid X receptor (RXR). Numerous studies have reported that FXR exerts protective function during cholestasis, diabetes, liver regeneration, and cancer. To identify compounds that inhibit FXR signaling, GeneBLAzer FXR-UAS-bla HEK 293T cell line (Invitrogen, Carlsbad, CA) containing a beta-lactamase reporter gene under the control of a UAS response element was used to screen the Tox21 10K compound library. The cytotoxicity of the Tox21 compound library against the FXR-bla cell line was tested in parallel by measuring the cell viability using CellTiter-Glo assay in the same wells.
Tox21 Assay Protocol Summary:
FXR-bla cells were dispensed at 5000 cells/5uL/well in 1536-well black wall/clear bottom plates using a Multidrop Combi (Thermo Fisher Scientific, Waltham, MA) dispenser. After the assay plates were incubated at 37 C and 5% CO2 for 5 h, 23 nL of compounds dissolved in DMSO, positive controls or DMSO only was transferred to the assay plate by a Pintool station (Kalypsys, San Diego, CA), followed by addition of 1 uL Chenodeoxycholic acid (50 uM, final concentration in the wells). The assay plates were incubated at 37C for 16 h. After 1 uL of LiveBLAzerTM B/G FRET substrate was added using a Bioraptr Flying Reagent Dispenser (FRD) workstation (Beckman Coulter, Indianapolis, IN), the plates were incubated at room temperature for 2 h, and fluorescence intensity was measured by an Envision plate reader (PerkinElmer, Shelton, CT). For cell viability readout that measures cytotoxicity, 4uL/well of CellTiter-Glo reagent was added into the assay plates using a Bioraptr FRD. After 30 min incubation at room temperature, the luminescence intensity in the plates was measured using a ViewLux plate reader (PerkinElmer).
(Quantitative high-throughput screening tests each substance at several concentrations.)
In the case of `c1ccc2sc(SN(C3CCCCC3)C3CCCCC3)nc2c1`, the Potency entry was “inactive”.
The same measure for `COC(=O)[C@H]1[C@H]2C[C@@H]3c4[nH]c5cc(OC)ccc5c4CCN3C[C@H]2C[C@@H](OC(=O)/C=C/c2ccc(O)c(OC)c2)[C@@H]1OC`: 18.8 µM (active).
The value for `Cc1ccc(C(C)(C)O)cc1` was “inactive”; that for `CCc1ccccc1` was “inactive”; that for `CCOc1ccccc1O[C@H](c1ccccc1)[C@H]1CNCCO1` was “inactive”.
The same measure for `CN1C(=O)OC(C)(C)C1=O`: “inactive”; for `COc1cc(Nc2c(C#N)cnc3cc(OCCCN4CCN(C)CC4)c(OC)cc23)c(Cl)cc1Cl`: 26.6 µM (active).
On to `O=C1NC(=O)c2cc([N+](=O)[O-])ccc21`, for which the Potency entry was “inactive”.
The same measure for `COc1cc(C(=O)NCCCCCC(=O)O)cc(OC)c1OC`: “inactive”; for `Nc1nc2ccc([N+](=O)[O-])cc2s1`: “inactive”.
The same measure for `CC(=O)N/N=C/c1ccc([N+](=O)[O-])o1`: “inactive”.
The same measure for `CC(C)C=O`: “inactive”; for `Cc1ccccc1S`: “inactive”; for `CC(CCC(=O)O)C(=O)O` (stereo not given): “inactive”.
As to `C=C1c2cccc(O)c2C(O)=C2C(=O)[C@]3(O)C(O)=C(C(N)=O)C(=O)[C@@H](N(C)C)[C@@H]3[C@@H](O)[C@H]12`, the Potency result is “inactive”.
The same measure for `O=c1[nH]ncc2ccccc12`: “inactive”.
The same measure for `C=C(C)C(=O)OCCOCCOC(=O)C(=C)C`: “inactive”.
The value for `C[C@@]12CCC[C@H]1[C@@H]1CC[C@H]3C[C@@H](O)CC[C@]3(C)[C@H]1CC2` was “inactive”; that for `O=c1cc(-c2ccccc2)oc2ccc3ccccc3c12` was 19.5 µM (active).
On to `CCOc1cccc(-n2cc(C(=O)N3CCN(c4cc(C(=O)O)c5ccccc5c4)CC3)nc2-c2ccc(C)cc2)c1`, for which the Potency entry was “inactive”.
The value for `Nc1nnc(-c2ccc([N+](=O)[O-])o2)o1` was “inactive”.
The same measure for `O=Cc1c2ccccc2c(Cl)c2ccccc12`: “inactive”; for `O=[N+]([O-])c1cc(C2CCCCC2)c(O)c([N+](=O)[O-])c1`: “inactive”; for `C[C@@H]1CN(CCCn2c3ccccc3c3ccccc32)C[C@H](C)N1`: 29.8 µM (active).
`Cc1cc(=O)c2c(O)c3c(O)cc(=O)c4c3c3c(cc(O)c1c23)C(C)(C)C=4O`: the Potency is 1.84 µM (active).
The same measure for `O=C(CCc1ccc(O)cc1)c1c(O)cc(O)cc1O`: “inactive”; for `O=C(O)CCC(=O)C(=O)O`: “inactive”; for `CC(C)=CCC/C(C)=C/CC/C(C)=C/CCC(=O)OC/C=C(\C)CCC=C(C)C`: “inactive”.
The same measure for `OC(CCN1CCCC1)(c1ccccc1)C1CCCCC1` (stereo not given): “inactive”; for `COc1ccc(OC(=O)N(CC(=O)O)Cc2ccc(OCCc3nc(-c4ccccc4)oc3C)cc2)cc1`: “inactive”.
As for `CC1(CN2CCC(n3c(=O)[nH]c4ccccc43)CC2)OCc2ccccc2-n2cccc21` (stereo not given), the Potency result was “inactive”.
The same measure for `Cc1cc(C)cc(N)c1`: “inactive”; for `C[C@@H](O)[C@H]1C(=O)N2C(C(=O)O)=C([C@H]3CCCO3)S[C@H]12`: “inactive”; for `C(=C\c1ccccc1)/c1ccccc1`: “inactive”.
The value for `CCCCCCCC/C=C\CCCCCCCCO` was “inactive”; that for `CCCC(C(=O)OCCN(CC)CC)(c1ccccc1)c1ccccc1` was “inactive”.
The same measure for `CCC1CO1` (stereo not given): “inactive”.
Turning to `Cc1ccc(Cl)c(Nc2ccccc2C(=O)O)c1Cl`, the Potency entry is “inactive”.
The value for `O=C(Cn1ccnc1[N+](=O)[O-])NCCO` was “inactive”.
The same measure for `COC(=O)C1=C(C)NC(C)=C(C(=O)O[C@@H]2CCCN(Cc3ccccc3)C2)[C@@H]1c1cccc([N+](=O)[O-])c1`: “inactive”.
